Experiments:
Assay in all cases: log2 ratio of Biotin-Ahx-Ub-VS probe labelling (fragment/DMSO); higher = less target engagement (more negative = stronger competition), active = hit call of the paper (q ≤ 0.05, log2 ratio ≤ -1)
Settings in all cases: compound concentration: 200 uM; treatment time: 3 h
USP19 = molecular target: T1, USP19 (UniProt O94966)
T1 sequence (whole entry): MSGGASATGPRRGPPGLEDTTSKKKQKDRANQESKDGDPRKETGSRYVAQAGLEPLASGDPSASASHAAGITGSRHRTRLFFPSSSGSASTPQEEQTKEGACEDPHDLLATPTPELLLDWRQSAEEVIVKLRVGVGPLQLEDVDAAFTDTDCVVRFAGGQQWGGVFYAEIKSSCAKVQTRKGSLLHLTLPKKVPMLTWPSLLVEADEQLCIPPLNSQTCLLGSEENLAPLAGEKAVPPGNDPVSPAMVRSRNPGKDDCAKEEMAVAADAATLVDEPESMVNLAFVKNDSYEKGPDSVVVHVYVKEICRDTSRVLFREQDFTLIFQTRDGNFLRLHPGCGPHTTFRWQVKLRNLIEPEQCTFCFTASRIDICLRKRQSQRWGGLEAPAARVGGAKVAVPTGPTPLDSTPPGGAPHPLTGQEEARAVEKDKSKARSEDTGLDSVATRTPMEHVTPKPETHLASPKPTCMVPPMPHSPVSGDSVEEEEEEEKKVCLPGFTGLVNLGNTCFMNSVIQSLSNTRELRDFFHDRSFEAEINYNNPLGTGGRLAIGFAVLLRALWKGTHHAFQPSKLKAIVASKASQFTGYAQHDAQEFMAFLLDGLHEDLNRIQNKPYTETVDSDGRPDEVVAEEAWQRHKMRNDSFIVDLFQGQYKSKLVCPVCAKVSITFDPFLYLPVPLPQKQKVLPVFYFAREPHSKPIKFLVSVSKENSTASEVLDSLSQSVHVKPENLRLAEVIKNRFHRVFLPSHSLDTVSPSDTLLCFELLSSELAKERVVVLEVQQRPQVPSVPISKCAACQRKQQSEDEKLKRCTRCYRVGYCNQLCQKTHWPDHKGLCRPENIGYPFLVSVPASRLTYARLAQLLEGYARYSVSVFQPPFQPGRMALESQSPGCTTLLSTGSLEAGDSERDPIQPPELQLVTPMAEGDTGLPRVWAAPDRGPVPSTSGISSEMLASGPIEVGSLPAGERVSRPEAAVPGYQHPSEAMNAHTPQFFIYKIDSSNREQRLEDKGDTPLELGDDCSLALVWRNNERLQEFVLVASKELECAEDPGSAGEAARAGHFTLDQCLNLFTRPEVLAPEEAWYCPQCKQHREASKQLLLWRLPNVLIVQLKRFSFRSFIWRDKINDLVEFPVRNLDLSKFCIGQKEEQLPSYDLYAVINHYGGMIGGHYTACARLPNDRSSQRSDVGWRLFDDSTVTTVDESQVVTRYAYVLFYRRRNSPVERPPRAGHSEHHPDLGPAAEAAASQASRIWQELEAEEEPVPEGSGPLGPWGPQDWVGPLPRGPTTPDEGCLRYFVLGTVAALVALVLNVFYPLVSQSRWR
Summary of the method: (§1)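 Each value is an average log2 ratio of fragment to vehicle, tested by unpaired t-test. The underlying Spectronaut label-free quantities were global-median-normalised, and only proteins with ≥2 unique peptides were included. Triplicate HEK293T lysate samples (495 µg) were exposed to fragment at 200 µM or vehicle for 3 h, then to Biotin-Ahx-Ub-VS at 0.5 µM final for 1 h, before NeutrAvidin enrichment of labelled DUBs, LysC and trypsin digestion, and diaPASEF LC-MS/MS.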

USP24 = USP24 (UniProt Q9UPU5)
Chain of USP24 (Q9UPU5 whole entry): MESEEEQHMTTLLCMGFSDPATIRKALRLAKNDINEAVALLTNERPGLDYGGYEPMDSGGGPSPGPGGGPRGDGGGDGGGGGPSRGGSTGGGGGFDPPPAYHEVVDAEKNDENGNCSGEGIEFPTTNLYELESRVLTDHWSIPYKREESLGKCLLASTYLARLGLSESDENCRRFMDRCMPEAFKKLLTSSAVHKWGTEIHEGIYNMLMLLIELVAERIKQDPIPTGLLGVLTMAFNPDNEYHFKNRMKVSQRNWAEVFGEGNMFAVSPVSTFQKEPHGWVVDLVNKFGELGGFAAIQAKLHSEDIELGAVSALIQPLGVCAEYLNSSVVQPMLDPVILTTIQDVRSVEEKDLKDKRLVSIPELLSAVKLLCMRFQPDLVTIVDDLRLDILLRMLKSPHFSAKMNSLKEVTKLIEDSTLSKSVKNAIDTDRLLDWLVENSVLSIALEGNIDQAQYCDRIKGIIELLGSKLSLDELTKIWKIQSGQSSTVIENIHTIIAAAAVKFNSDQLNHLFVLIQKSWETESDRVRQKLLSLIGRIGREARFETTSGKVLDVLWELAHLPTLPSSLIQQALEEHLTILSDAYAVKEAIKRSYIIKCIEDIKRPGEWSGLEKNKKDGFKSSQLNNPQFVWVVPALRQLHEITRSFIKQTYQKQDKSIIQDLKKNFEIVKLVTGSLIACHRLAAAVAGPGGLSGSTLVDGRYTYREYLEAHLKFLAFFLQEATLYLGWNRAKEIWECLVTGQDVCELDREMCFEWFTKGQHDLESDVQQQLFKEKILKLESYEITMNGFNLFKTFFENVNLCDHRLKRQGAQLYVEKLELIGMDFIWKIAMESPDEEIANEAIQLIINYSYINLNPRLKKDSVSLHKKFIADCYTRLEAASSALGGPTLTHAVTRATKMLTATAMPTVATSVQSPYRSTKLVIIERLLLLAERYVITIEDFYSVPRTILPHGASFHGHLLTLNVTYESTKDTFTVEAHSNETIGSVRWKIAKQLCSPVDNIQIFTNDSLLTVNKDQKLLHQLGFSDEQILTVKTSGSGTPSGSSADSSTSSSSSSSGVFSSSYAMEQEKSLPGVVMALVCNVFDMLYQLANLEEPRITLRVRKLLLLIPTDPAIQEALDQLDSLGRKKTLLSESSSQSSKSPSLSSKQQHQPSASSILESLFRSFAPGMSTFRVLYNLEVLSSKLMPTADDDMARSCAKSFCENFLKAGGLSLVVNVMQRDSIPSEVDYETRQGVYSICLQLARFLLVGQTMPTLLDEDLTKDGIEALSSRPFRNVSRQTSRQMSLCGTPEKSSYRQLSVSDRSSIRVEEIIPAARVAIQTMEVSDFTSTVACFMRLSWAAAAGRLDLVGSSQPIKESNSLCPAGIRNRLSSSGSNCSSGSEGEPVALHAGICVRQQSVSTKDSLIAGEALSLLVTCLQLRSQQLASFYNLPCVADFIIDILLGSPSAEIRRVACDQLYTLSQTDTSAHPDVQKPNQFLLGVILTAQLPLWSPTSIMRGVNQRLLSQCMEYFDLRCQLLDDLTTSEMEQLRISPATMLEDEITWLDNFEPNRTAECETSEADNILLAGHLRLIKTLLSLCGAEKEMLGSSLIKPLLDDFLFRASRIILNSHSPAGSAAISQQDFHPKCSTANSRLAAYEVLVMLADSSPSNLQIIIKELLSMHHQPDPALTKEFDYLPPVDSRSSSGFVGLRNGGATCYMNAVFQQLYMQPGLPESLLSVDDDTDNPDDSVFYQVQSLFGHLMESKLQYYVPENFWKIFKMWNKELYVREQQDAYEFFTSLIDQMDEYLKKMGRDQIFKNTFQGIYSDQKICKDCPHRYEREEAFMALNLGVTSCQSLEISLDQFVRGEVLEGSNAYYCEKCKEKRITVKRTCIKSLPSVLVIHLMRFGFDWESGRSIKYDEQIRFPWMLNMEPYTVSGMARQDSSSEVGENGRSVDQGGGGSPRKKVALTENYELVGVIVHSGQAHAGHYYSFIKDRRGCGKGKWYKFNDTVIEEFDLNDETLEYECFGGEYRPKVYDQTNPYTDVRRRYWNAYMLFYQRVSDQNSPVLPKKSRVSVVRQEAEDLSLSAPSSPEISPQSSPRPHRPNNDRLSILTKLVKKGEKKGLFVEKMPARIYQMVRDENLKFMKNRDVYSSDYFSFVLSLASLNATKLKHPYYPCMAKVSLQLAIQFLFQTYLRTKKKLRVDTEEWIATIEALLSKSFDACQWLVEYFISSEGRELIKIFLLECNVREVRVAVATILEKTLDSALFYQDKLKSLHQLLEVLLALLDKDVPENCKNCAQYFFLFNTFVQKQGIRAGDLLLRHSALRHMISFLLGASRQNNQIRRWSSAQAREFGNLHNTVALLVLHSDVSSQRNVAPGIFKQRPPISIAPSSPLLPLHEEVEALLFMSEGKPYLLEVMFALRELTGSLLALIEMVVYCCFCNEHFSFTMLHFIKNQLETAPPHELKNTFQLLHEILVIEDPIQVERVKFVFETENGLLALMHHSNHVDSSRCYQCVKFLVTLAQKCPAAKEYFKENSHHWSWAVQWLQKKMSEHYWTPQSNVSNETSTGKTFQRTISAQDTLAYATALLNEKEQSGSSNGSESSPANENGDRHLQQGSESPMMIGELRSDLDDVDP
Summary of the method: as §1

USP25 = molecular target: T2, USP25 (UniProt Q9UHP3)
T2 sequence (whole entry): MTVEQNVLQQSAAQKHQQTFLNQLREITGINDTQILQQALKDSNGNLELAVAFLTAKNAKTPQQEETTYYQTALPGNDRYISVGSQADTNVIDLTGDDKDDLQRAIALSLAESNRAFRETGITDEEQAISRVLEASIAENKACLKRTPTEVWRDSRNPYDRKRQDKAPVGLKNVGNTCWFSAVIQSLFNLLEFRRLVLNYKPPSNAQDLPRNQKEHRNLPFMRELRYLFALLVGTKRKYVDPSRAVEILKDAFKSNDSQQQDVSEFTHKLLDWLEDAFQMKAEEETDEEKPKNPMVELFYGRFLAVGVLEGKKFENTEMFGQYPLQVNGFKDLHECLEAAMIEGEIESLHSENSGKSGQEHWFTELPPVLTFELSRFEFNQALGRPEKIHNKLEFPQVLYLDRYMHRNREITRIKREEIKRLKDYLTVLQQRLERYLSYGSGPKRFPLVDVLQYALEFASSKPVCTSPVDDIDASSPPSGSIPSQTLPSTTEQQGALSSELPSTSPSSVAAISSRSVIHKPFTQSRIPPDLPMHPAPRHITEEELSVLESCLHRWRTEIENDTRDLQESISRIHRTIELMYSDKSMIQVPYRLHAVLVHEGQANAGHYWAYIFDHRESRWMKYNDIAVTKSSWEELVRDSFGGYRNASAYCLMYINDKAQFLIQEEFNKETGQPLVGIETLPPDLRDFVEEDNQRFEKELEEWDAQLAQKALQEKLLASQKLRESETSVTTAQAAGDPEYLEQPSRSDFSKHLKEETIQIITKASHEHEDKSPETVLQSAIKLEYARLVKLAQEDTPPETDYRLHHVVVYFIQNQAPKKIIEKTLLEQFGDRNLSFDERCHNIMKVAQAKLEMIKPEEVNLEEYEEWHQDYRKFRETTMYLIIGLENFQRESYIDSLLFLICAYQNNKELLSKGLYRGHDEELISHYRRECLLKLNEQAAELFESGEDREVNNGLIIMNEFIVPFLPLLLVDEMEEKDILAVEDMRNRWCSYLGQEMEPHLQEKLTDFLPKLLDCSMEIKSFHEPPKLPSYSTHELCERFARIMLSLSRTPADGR
Summary of the method: as §1

USP28 = molecular target: T3, USP28 (UniProt Q96RU2)
T3 sequence (whole entry): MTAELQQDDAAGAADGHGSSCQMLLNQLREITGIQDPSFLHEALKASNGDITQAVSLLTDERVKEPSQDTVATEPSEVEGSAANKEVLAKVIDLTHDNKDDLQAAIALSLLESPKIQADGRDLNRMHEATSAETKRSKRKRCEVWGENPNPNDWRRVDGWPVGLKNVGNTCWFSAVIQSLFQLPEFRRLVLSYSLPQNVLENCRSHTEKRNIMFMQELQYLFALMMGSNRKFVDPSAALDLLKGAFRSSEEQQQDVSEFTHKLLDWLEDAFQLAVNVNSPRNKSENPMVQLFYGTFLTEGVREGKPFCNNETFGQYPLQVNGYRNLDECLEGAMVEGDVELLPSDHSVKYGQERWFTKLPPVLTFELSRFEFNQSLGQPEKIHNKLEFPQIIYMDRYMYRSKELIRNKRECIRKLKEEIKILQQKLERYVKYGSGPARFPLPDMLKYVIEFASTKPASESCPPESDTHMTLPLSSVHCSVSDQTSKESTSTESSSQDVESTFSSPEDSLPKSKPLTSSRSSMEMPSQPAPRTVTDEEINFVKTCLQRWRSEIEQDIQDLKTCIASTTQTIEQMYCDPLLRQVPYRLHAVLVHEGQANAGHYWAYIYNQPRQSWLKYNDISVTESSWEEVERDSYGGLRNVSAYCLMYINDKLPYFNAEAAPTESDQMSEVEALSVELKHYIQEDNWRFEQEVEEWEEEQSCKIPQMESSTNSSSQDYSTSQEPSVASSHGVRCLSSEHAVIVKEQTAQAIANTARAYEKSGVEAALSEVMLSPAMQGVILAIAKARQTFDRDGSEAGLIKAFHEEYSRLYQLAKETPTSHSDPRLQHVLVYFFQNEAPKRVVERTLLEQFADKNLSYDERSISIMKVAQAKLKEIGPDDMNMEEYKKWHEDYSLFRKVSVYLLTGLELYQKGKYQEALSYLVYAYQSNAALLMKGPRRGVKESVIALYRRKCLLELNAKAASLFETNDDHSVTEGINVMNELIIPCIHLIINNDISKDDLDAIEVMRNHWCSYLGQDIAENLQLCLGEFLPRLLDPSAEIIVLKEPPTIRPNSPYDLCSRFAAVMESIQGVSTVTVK
Summary of the method: as §1

Measured: log2 ratio of Biotin-Ahx-Ub-VS probe labelling

Cc1nnc(C(NC(=O)CCl)c2ccccc2)n1C (centres undefined)
inactive: USP19 0.626 | USP24 0.636 | USP25 0.465 | USP28 0.507
